Shown are actives, neighbours in structure and some others; about 1.8% of the full set was active somewhere.
GSTO1 inh: GSTO1 inhibition, counter-screen for RBBP9 inhibitors; P78417; recombinant GSTO1, activity-based probe fluorescence polarization; inhibition, % at 5.96 µM; actives 1.1% (n = 300,000); AID 1974;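 active = inhibition above the campaign mean inhibition plus 3 SD, cut at about 35% in these data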;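 note: 0% = GSTO1-1 with DMSO and 100% = wells lacking GSTO1-1 enzyme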
LYPLA1 counter: counter-screen for PME1 inhibitors: inhibitors of human LYPLA1; recombinant LYPLA1, FP-Rh probe fluorescence polarization; inhibition, % at 5.9 µM; actives 0.16% (n = 320,000); O75608;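 active = inhibition above the mean of all tested compounds plus 3 SD, set per campaign, cut at about 14% in these data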;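 note: inhibitors block serine hydrolase probe labeling of LYPLA1 so polarization falls; 0% = enzyme with DMSO and 100% = wells lacking LYPLA1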
Target sequence (O75608 whole entry, looked up): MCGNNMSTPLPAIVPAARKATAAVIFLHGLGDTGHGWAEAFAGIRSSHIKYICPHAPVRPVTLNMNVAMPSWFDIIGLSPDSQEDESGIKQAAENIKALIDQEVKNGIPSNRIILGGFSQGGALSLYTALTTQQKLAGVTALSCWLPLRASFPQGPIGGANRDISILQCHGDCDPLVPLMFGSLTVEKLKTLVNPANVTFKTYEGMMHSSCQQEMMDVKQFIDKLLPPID
PAD4 FP inh: blocks human protein arginine deiminase 4; Q9UM07; recombinant PAD4, RCA probe fluorescence polarization; inhibition, % at 6.36 µM; actives 0.41% (n = 330,000); AID 485272;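 active = percent inhibition above a cutoff equal to the mean of all tested compounds plus 3 SD, cut at about 15% in these data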;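 note: 0% = PAD4 with RCA probe and DMSO and 100% = probe without PAD4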
LYPLA2 counter: LYPLA2 (human) inhibition in PME1 counter-screen; actives 0.38% (n = 320,000); AID 2177; recombinant LYPLA2, FP-Rh probe fluorescence polarization; O95372; inhibition, % at 5.9 µM;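 active = inhibition above the screen-wide mean plus 3 SD, limit set per campaign, cut at about 26% in these data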;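 note: 0% = LYPLA2 with DMSO and 100% = wells lacking LYPLA2 enzyme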
Target sequence (O95372 whole entry, looked up): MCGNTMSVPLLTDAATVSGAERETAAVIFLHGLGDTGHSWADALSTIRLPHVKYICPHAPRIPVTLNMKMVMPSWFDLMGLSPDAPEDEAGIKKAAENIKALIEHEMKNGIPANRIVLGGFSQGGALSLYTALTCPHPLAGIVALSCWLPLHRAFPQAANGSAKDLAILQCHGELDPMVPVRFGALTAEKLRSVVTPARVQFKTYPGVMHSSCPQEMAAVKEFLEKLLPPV
PME-1 inh: blocks human protein phosphatase methylesterase 1 | inhibition, % at 5.9 µM | Q9Y570 | recombinant PME-1, FP-Rh probe fluorescence polarization | actives 0.53% (n = 320,000);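 active = inhibition above the campaign mean of all compounds plus 3 SD, cut at about 26% in these data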;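 note: competitive labeling of PME-1 active site by serine hydrolase directed probe; 0% = PME-1 with DMSO and 100% = wells lacking PME-1 enzyme; inhibitors block probe labeling so polarization falls and inhibition rises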
Fam108B counter: counter-screen for RBBP9 inhibitors: inhibitors of mouse Fam108B | recombinant Fam108B, FP-Rh probe fluorescence polarization | inhibition, % at 9.51 µM | actives 0.33% (n = 300,000) | AID 1947;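 active = inhibition above the screen mean inhibition plus 3 SD, computed separately per campaign, cut at about 18% in these data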;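 note: inhibitors lower polarization as less probe binds the enzyme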
* hit, by the source's call; nt = no result given.

SMILES	GSTO1 inh	LYPLA1 counter	PAD4 FP inh	LYPLA2 counter	PME-1 inh	Fam108B counter
COc1ccc(O)c(/C=N/Nc2nc(C)cc(-c3ccccc3)n2)c1	17	-14	2	-22	36*	6
O=C(Nc1ccccc1)c1ccc(Nc2c([N+](=O)[O-])cc([N+](=O)[O-])c3ccccc23)cc1	-2	-3	2	-5	13	8
CC(C)c1onc(C(=O)NCCc2ccccc2)c1[N+](=O)[O-]	37*	3	-1	3	-1	2
COc1ccc(/C=N\NC(=O)c2cc(O)c(O)c(O)c2)cc1CN1CCN(c2ccc(F)cc2)CC1	52*	-19	-3	-18	21	14
O=C(CCCn1c(=O)[nH]c2ccsc2c1=O)N1CCCCC1	10	3	-6	2	2	-2
CN(C)S(=O)(=O)c1cccc(NC(=O)COC(=O)CNC(=O)c2cccc([N+](=O)[O-])c2)c1	3	-2	0	3	2	4
COc1ccccc1/C=C/CN1CCC(Oc2ccc(C(=O)N3CCCC3)cc2)CC1	9	3	-2	17	-1	3
CC(=O)c1ccc(C(=O)Nc2nnc(-c3ccc(Cl)cc3)o2)cc1	-3	-1	-1	-2	6	2
Cc1ccccc1/C=C1\SC(=S)N(/N=C/c2cc([N+](=O)[O-])ccc2O)C1=O	35*	4	3	5	9	3
COc1ccc(Cl)cc1NC(=O)CN(C)C(=O)c1cn(-c2ccccc2)nc1-c1cccnc1	2	-3	-1	3	-6	5
O=C(c1ccco1)c1nnn(Cc2ccccc2)c1-c1ccccc1	5	-6	-10	-5	-6	-2
Cc1ccc(S(=O)(=O)N2CCN(C(=O)Cn3cnc4c3c(=O)n(C)c(=O)n4C)CC2)cc1C	nt	1	-2	-3	42*	nt
COC1=C(Nc2ccc(C)cc2)C(=O)c2ccccc2C1=O	32	3	-8	7	11	5
COc1ccc(C(=O)NNC(=O)c2ccc(C)cc2)cc1S(=O)(=O)N1CCCC1	3	1	-6	-1	-3	3
CCC1Sc2ccc(S(=O)(=O)CCC(=O)Nc3ccc(OC(F)(F)F)cc3)cc2NC1=O (stereo unspecified)	8	-6	-1	-2	26*	-7
Cc1ccc(NC(=O)Cn2c([N+](=O)[O-])cnc2C)cc1	0	-2	3	12	-9	2
CN(C)C(=O)CN1CCN(C(=O)CCl)CC1	61*	-3	-5	-1	-6	2
COc1cccc(-c2ccc(C#N)c(=O)[nH]2)c1	5	-1	1	2	9	3
O=C(CSc1ccc(Cl)cc1)c1ccco1	37*	-2	0	7	2	11
C=C1N(C)c2cc([N+](=O)[O-])c(N)cc2C1(C)C	36*	2	2	1	12	3
CCOc1ccccc1NC(=O)c1cc(C(=O)Nc2ccccc2OCC)cc(N2C(=O)CCC2=O)c1	-5	-1	-1	0	-4	0
O=C1/C(=C/Nc2ccc3c(c2)OCO3)CCc2ccccc21	14	2	0	15	30*	12
CCc1cccc(NS(=O)(=O)c2ccc3c(c2)NC(=O)CO3)c1	37*	2	-2	3	6	3
COc1cc(OC)c(NC(=O)c2ccccc2F)cc1Cl	5	-3	-5	1	0	-4
CC(C)C1=Nc2cccc3cccc(c23)N1	16	-2	0	-5	4	1
SMILES	GSTO1 inh	LYPLA1 counter	PAD4 FP inh	LYPLA2 counter	PME-1 inh	Fam108B counter
CCc1c(C(=O)Nc2cc(C)cc(C)c2)[nH]c(C)c1C(C)=O	-9	-6	1	2	-3	-1
Oc1c(C=NCc2ccncc2)sc2ccccc12	4	-5	16*	-7	2	-4
O=C(CNc1cccc2ccccc12)N/N=C/C(Br)=C/c1ccccc1	15	-8	2	-3	27*	8
Oc1ccc(/C=N/NC(=S)Nc2cccnc2)c(O)c1	9	-1	-3	1	6	13
CN(CC(=O)NCCc1ccccc1)S(=O)(=O)c1ccccc1	2	0	0	-1	3	3
O=C(Nc1ccc(Oc2cccnc2)cc1)C1CCN(Cc2ccc(F)cc2)CC1	8	-3	-6	-4	-1	-3
COc1ccccc1Nc1nc(Cl)c(C=O)s1	47*	2	-3	3	-4	-2
COC(=O)NC(NS(=O)(=O)c1ccccc1)(C(=O)OC)C(F)(F)F (stereo unspecified)	36*	0	-1	-4	3	1
ClCC1=Nc2cccc3cccc(c23)N1	55*	1	2	-2	1	4
Cc1ccc(CNC(=O)CCC(=O)Nc2nnc(C)s2)cc1	4	3	0	9	2	-1
Oc1ccc(N=C/C=C/c2cccc(Br)c2)cc1-c1nc2ccccc2s1	35*	0	0	6	3	0
COc1cccc(-c2nnc(SC(C(=O)c3c[nH]c4ccccc34)c3ccccc3)n2C)c1 (stereo unspecified)	4	-10	3	-20	56*	-3
COc1cccc(/C=N/NC(=S)NCc2ccco2)c1OC	4	-1	-4	-2	8	0
Cc1ccc2sc(NNC(=O)c3cc(=O)c4ccccc4o3)nc2c1C	9	-2	-5	6	46*	9
COc1cccc(CNc2ccccc2O)c1OCc1ccccc1F	36*	-6	-20	-4	2	9
O=C(COc1ccc(Cl)cc1)NC1=NN(c2ccccc2)C(=O)C1	40*	-4	-9	4	7	6
CC(=O)Oc1ccc(C(=O)OCC(=O)c2c(N)n(C)c(=O)n(C)c2=O)cc1OC(C)=O	35*	0	4	3	-2	-3
Cc1ccc(C(=O)COC(=O)c2cccc(NC(=O)c3ccc([N+](=O)[O-])cc3[N+](=O)[O-])c2)cc1	-24	-19	3	24	32*	12
CC1(OC(=O)CCc2ccccc2)C(=O)C=C2C=C3CCCN3C=C2C1=O (stereo unspecified)	36*	-5	-11	-6	4	3
Cc1cccc(Cc2c(C)nc3c(C(=O)N4CCN(Cc5ccc6c(c5)OCO6)CC4)cnn3c2C)c1	35*	2	0	5	2	6
CCOc1ccc(Oc2cc(N)cc([N+](=O)[O-])c2)cc1	1	-4	-3	4	-7	1
N#C/C(=C(\O)c1cc(Cl)sc1Cl)c1nc2ccccc2[nH]1	0	0	-10	-2	35*	12

Screening results as filed in PubChem.
